Source: PubChem BioAssay (NCATS)
Inconclusive results are not listed. The source made the active and inactive calls. Calls follow the shape of the full dose curve. Starred links: 1 amine or outer side, 2 acyl side, 3 side chain; linkers in the order of their positions; H or OH if unused. Positions of bridges follow the written chain, without caps; N, C: chain ends. Non-standard residues stand in square brackets, D forms with d. Residues, ends and D or L forms follow the SMILES beside them. ξ: configuration not given here. *: point of attachment. ΔAla(3-NHCONH2) = NC(=O)NC=C(N)C(=O)O; X1 = NC1=NCCC(C(N[*:1])C(=O)[*:2])N1; ξβ3hOrn = NCCCC(N)CC(=O)*; Dap = NC[CH](N)C(=O)O

Tests used:
[1] = Primary qHTS for inhibitors of SARS-S pseudo-typed particle cell entry (AID 1479145); details: SARS-S pseudotyped particle cell entry, luciferase reporter; series mostly up to 57.1 µM; also: nearly all actives have a fitted effect of over 45% in size
[2] = Primary qHTS for Huh7 cytotoxicity: counterscreen for inhibitors of MERS-S pseudotyped particle cell entry (AID 1479147); details: cell viability read-out; series mostly up to 57.1 µM; as to activity change, negative = cytotoxicity: % is scaled to controls: 0 for no effect and ±100 for the full control effect
[3] = Primary qHTS for inhibitors of MERS-S pseudo-typed particle cell entry (AID 1479149); details: MERS-S pseudotyped particle entry, luciferase; series mostly up to 57.1 µM; also: nearly all actives have a fitted effect of over 60% in size
[4] = Primary qHTS for Vero E6 cytotoxicity: counterscreen for inhibitors of SARS-S pseudo-typed particle cell entry (AID 1479150); details: cell viability; series mostly up to 57.1 µM; as to activity change, negative = cytotoxicity: % is scaled to controls: 0 for no effect and ±100 for the full control effect

COc1ccccc1OCC(O)COC(N)=O (stereo not given)
inactive: Potency [1] | Potency [2] | Potency [3] | Potency [4]

COc1cc2c(cc1OC)[C@@H]1CC(=O)[C@@H](CC(C)C)CN1CC2
inactive: Potency [1] | Potency [2] | Potency [3] | Potency [4]

Oc1ccc(C2CNCCc3c2cc(O)c(O)c3Cl)cc1 (stereo not given)
inactive: Potency [1] | Potency [2] | Potency [3] | Potency [4]

CCCCOCCOCCOCc1cc2c(cc1CCC)OCO2
inactive: Potency [1] | Potency [2] | Potency [3] | Potency [4]

NCCCC(N)CC(=O)NCC1NC(=O)C(CO)NC(=O)C(N)CNC(=O)C(C2CCN=C(N)N2)NC(=O)C(=CNC(N)=O)NC1=O (stereo not drawn) (H-[Dap]S[Dap](ξβ3hOrn)[ΔAla(3-NHCONH2)][X1]; lactam 1-C; configuration not given here)
inactive: outcome [1] inactive [at 0.573 µM] | activity change, negative = cytotoxicity [2] 3.81% [at 0.573 µM] | outcome [3] inactive [at 0.573 µM] | outcome [4] inactive [at 0.573 µM]

O=C(C1CCCCC1)N1CC(=O)N2CCc3ccccc3C2C1 (stereo not given)
inactive: Potency [1] | Potency [2] | Potency [3] | Potency [4]

C1N2CN3CN1CN(C2)C3
inactive: Potency [1] | Potency [2] | Potency [3] | Potency [4]

C[C@@H](O)[C@H]1C(=O)N2C(C(=O)O)=C(S[C@@H]3CN[C@H](CNS(N)(=O)=O)C3)[C@H](C)[C@H]12
inactive: Potency [1] | Potency [2] | Potency [3] | Potency [4]

Cc1ccc(S(=O)(=O)NC(=O)NN2CC3CCCC3C2)cc1 (stereo not given)
inactive: Potency [1] | Potency [2] | Potency [3] | Potency [4]

CC1(C)O[C@@H]2[C@@H](CO[C@@]3(COS(N)(=O)=O)OC(C)(C)O[C@@H]23)O1
inactive: Potency [1] | Potency [2] | Potency [3] | Potency [4]
